Measured values as given in PubChem BioAssay (NCI).
This is part of a sample that, as a whole, favours compounds with a hit. Of some 83,000 tested, about 20% had one in any assay.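 A percent growth of 40 corresponds to 60% growth inhibition; 0 means no net growth; -100 means all cells died. Active threshold: below 10.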 Unmarked numbers belong to inactive results. Active and inactive are the calls of the source.

Each compound was assayed on OVCAR-4 ovarian (assay: NCI-60 one-dose screen, 48 h (100 = growth as untreated, 0 = no growth, -100 = all killed)). Conditions: 10 µM.

Structure (SMILES)	growth
C=C/C(C)=C/C[C@]1(C)[C@H](C)[C@@H](OC(=O)CCC)[C@H](O)[C@@]23C(=C[C@H](OC)C[C@@H]12)[C@@H](OC(=O)CCC)O[C@H]3OC(C)=O	-2.11% (active)
COc1ccc(-c2cc(-c3cc(OC)ccc3OC)nc(N)c2C#N)cc1	48.4%
COc1ccc(-c2nn(-c3cccc(Cl)c3)cc2-c2cc(-c3ccccc3)nc(N)n2)cc1	56.1%
COc1ccccc1-n1c(-c2sc(NC(C)=O)nc2C)n[nH]c1=S	106%
COc1cc2c3c(n(C4CCN(C)CC4)c(=O)c2cc1OC)-c1cc2c(cc1C3=O)OCO2	84.9%
COc1cc(-c2ccc[nH]2)[nH]c1/C=C1\N=C(C)C(C(=O)NC(C)C)=C1C	23.5%
COc1ccc(-c2nn(-c3cccc(Cl)c3)cc2C=C(C#N)C#N)cc1	7.22% (active)
Fc1ccc2[nH]cc(-c3nc(-c4ccsc4)cs3)c2c1	101%
CCn1c2ccc(O)cc2c2c(C)c3c[n+](C)ccc3c(C)c21	52%
CC[C@H]1OC(=O)[C@H](C)[C@@H](O[C@H]2C[C@@](C)(OC)[C@@H](O)[C@H](C)O2)[C@H](C)[C@@H](O[C@@H]2O[C@H](C)C[C@H](N(C)C)[C@H]2O)[C@](C)(OC)C/C(C)=C2/O[C@@]1(C)C=C2C	73.5%
N#Cc1c(-c2ccc(Cl)cc2)cc(-c2cc(O)ccc2O)nc1N	22.9%
COc1cc2c3c(n([C@@H]4CCOC4)c(=O)c2cc1OC)-c1cc2c(cc1C3=O)OCO2	72.2%
